Results with a measured potency or affinity are listed apart.
How the values were obtained:
Staphylococcus aureus = details: Concentration 32 ug.mL-1; ASSAY_TEST Inhibition of Bacterial Growth; detection method Absorption (OD600); MEDIA CAMHB; plate type 384well; NBS; CORNING #3640; time 18 hr
Escherichia coli = details: Concentration 32 ug.mL-1; ASSAY_TEST Inhibition of Bacterial Growth; detection method Absorption (OD600); MEDIA CAMHB; plate type 384well; NBS; CORNING #3640; time 18 hr

SMILES	Inhibition (Staphylococcus aureus)	Inhibition (Escherichia coli)
Cn1c([N+](=O)[O-])cnc1C(=O)NCc1ccc(F)cc1	28.26%	3.69%
CC(NC(=O)c1ncc([N+](=O)[O-])n1C)c1ccc(F)cc1 (stereo not given)	34.68%	2.11%
Cn1c([N+](=O)[O-])cnc1C(=O)NCc1ccc(OC(F)(F)F)cc1	35.57%	3.65%
Cn1c([N+](=O)[O-])cnc1C(=O)NCc1cccc(OC(F)(F)F)c1	39.06%	5.07%
Cc1ccc(CCNC(=O)c2ncc([N+](=O)[O-])n2C)cc1	48.13%	11.97%
CN(C)C(=O)c1ncc([N+](=O)[O-])n1C	42.28%	6.99%
Cn1c([N+](=O)[O-])cnc1C(=O)NCc1ccccn1.O=C(O)C(F)(F)F	45.26%	-0.31%
Cn1c([N+](=O)[O-])cnc1C(=O)N1CCOCC1	46.51%	8.52%
Cn1c([N+](=O)[O-])cnc1C(=O)N1CCCC1	47.23%	5.01%
Cn1c([N+](=O)[O-])cnc1C(=O)NC1CC1	-13.42%	-3.03%

From ChEMBL document CHEMBL4513134, “CO-ADD screening of University of Queensland (Australia) compounds” (2021)
